Test results taken from PubChem BioAssay AID1159580 (chemical genetic matrix, 2015).
In all, about 5,500 compounds went through this assay and about 2,000 (36%) were called active. Roughly 18% stayed inconclusive and do not appear here. No stated cut-off is given here; in the data, active means normalized growth mostly below about 0.91 (no sharp cut-off); inconclusive means no clear call, values can overlap the other calls; inactive means mostly above about 0.92. The list shows a part of the results.

Assay: chemical genetic growth profiling, strain panel (AID 1159580);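 further: tested at 20 µM; growth read once vehicle control cultures reached saturation at 30 °C; 1 = growth at the plate median or of vehicle wells; lower values mean less growth of the strain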
Conditions: growth OD

Measured: normalized growth

COc1cc(NC(C)CCCN)c2ncccc2c1 (configuration not stated)
inactive: S. cerevisiae deletion strains, locus YJR075W, strain HOC1, hits give low values 1 | S. cerevisiae deletion strains, locus YKL009W, strain mrt4, hits give low values 1.02 | S. cerevisiae deletion strains, locus YKL068W, hits give low values 1.01 | S. cerevisiae deletion strains, locus YKL085W, strain MDH1 (second series), hits give low values 1 | S. cerevisiae deletion strains, locus YKL085W, strain MDH1, hits give low values 1 | S. cerevisiae deletion strains, locus YKL160W, strain elf1, hits give low values 0.942 | S. cerevisiae deletion strains, locus YKL190W, strain CNB1, hits give low values 1 | S. cerevisiae deletion strains, locus YKR001C, strain vps1, hits give low values 1.01 | S. cerevisiae deletion strains, locus YKR026C, strain gcn3, hits give low values 1.01 | S. cerevisiae deletion strains, locus YKR091W, strain srl3, hits give low values 0.999 | S. cerevisiae deletion strains, locus YLL001W, strain dnm1, hits give low values 0.965 | S. cerevisiae deletion strains, locus YLL026W, hits give low values 0.998 | S. cerevisiae deletion strains, locus YLL041C, strain sdh2, hits give low values 1 | S. cerevisiae deletion strains, locus YLR027C, strain aat2, hits give low values 0.997 | S. cerevisiae deletion strains, locus YLR039C, strain RIC1, hits give low values 1.03 | S. cerevisiae deletion strains, locus YLR058C, strain SHM2, hits give low values 1.01 | S. cerevisiae deletion strains, locus YLR102C, strain apc9, hits give low values 1.01 | S. cerevisiae deletion strains, locus YLR113W, strain HOG1, hits give low values 1.06 | S. cerevisiae deletion strains, locus YLR221C, strain rsa3, hits give low values 1.01 | S. cerevisiae deletion strains, locus YLR258W, strain gsy2, hits give low values 1.04 | S. cerevisiae deletion strains, locus YLR262C, strain YPT6 (second series), hits give low values 0.956 | S. cerevisiae deletion strains, locus YLR262C, strain YPT6, hits give low values 1.05 | S. cerevisiae deletion strains, locus YLR268W, strain sec22, hits give low values 1.02 | S. cerevisiae deletion strains, locus YLR320W, strain mms22, hits give low values 0.987 | S. cerevisiae deletion strains, locus YLR330W, strain CHS5, hits give low values 1 | S. cerevisiae deletion strains, locus YLR342W, strain FKS1 (second series), hits give low values 0.947 | S. cerevisiae deletion strains, locus YLR342W, strain FKS1, hits give low values 0.991 | S. cerevisiae deletion strains, locus YLR357W, strain rsc2, hits give low values 0.991 | S. cerevisiae deletion strains, locus YLR370C, strain arc18, hits give low values 1.02 | S. cerevisiae deletion strains, locus YLR371W, strain rom2, hits give low values 1.01 | S. cerevisiae deletion strains, locus YLR384C, strain iki3, hits give low values 1.02 | S. cerevisiae deletion strains, locus YLR418C, strain cdc73, hits give low values 0.988 | S. cerevisiae deletion strains, locus YML016C, strain PPZ1, hits give low values 1.01 | S. cerevisiae deletion strains, locus YML032C, strain rad52, hits give low values 1.01 | S. cerevisiae deletion strains, locus YML120C, strain ndi1, hits give low values 0.995 | S. cerevisiae deletion strains, locus YML124C, strain tub3, hits give low values 1.01 | S. cerevisiae deletion strains, locus YMR058W, strain fet3, hits give low values 0.999 | S. cerevisiae deletion strains, locus YMR078C, strain ctf18, hits give low values 0.997 | S. cerevisiae deletion strains, locus YMR125W, strain sto1, hits give low values 0.951 | S. cerevisiae deletion strains, locus YMR129W, hits give low values 1.01 | S. cerevisiae deletion strains, locus YMR205C, strain PFK2, hits give low values 0.962 | S. cerevisiae deletion strains, locus YMR223W, strain ubp8, hits give low values 0.991 | S. cerevisiae deletion strains, locus YMR231W, strain pep5, hits give low values 1.01 | S. cerevisiae deletion strains, locus YMR263W, strain SAP30, hits give low values 1 | S. cerevisiae deletion strains, locus YMR307W, strain GAS1, hits give low values 0.951 | S. cerevisiae deletion strains, locus YNL067W, strain RPL9B, hits give low values 1.01 | S. cerevisiae deletion strains, locus YNL071W, strain lat1, hits give low values 1.01 | S. cerevisiae deletion strains, locus YNL128W, strain TEP1, hits give low values 1 | S. cerevisiae deletion strains, locus YNL153C, strain GIM3, hits give low values 1.01 | S. cerevisiae deletion strains, locus YNL183C, strain NPR1, hits give low values 0.972 | S. cerevisiae deletion strains, locus YNL209W, strain ssb2, hits give low values 1 | S. cerevisiae deletion strains, locus YNL233W, strain BNI4, hits give low values 1 | S. cerevisiae deletion strains, locus YNL248C, strain rpa49, hits give low values 0.938 | S. cerevisiae deletion strains, locus YNL250W, strain rad50, hits give low values 1.02 | S. cerevisiae deletion strains, locus YNL271C, strain bni1, hits give low values 1.02 | S. cerevisiae deletion strains, locus YNL298W, strain CLA4, hits give low values 1.02 | S. cerevisiae deletion strains, locus YNL307C, strain MCK1, hits give low values 1 | S. cerevisiae deletion strains, locus YNL322C, strain KRE1 (second series), hits give low values 1 | S. cerevisiae deletion strains, locus YNL322C, strain KRE1, hits give low values 1 | S. cerevisiae deletion strains, locus YNR049C, strain mso1, hits give low values 1 | S. cerevisiae deletion strains, locus YNR052C, strain pop2, hits give low values 1.02 | S. cerevisiae deletion strains, locus YOL006C, strain TOP1, hits give low values 1.03 | S. cerevisiae deletion strains, locus YOL012C, strain htz1 1 | S. cerevisiae deletion strains, locus YOL147C, strain pex11, hits give low values 1.02 | S. cerevisiae deletion strains, locus YOR001W, strain rrp6, hits give low values 1.02 | S. cerevisiae deletion strains, locus YOR061W, strain CKA2, hits give low values 1 | S. cerevisiae deletion strains, locus YOR069W, strain VPS5, hits give low values 1.01 | S. cerevisiae deletion strains, locus YOR070C, strain gyp1, hits give low values 1.02 | S. cerevisiae deletion strains, locus YOR080W, strain dia2, hits give low values 1.01 | S. cerevisiae deletion strains, locus YOR083W, strain WHI5, hits give low values 0.958 | S. cerevisiae deletion strains, locus YOR106W, strain vam3, hits give low values 0.959 | S. cerevisiae deletion strains, locus YOR136W, strain idh2, hits give low values 1.01 | S. cerevisiae deletion strains, locus YOR144C, strain elg1, hits give low values 1.01 | S. cerevisiae deletion strains, locus YOR184W, strain ser1, hits give low values 1.04 | S. cerevisiae deletion strains, locus YOR231W, strain MKK1, hits give low values 1 | S. cerevisiae deletion strains, locus YOR265W, strain rbl2, hits give low values 1.02 | S. cerevisiae deletion strains, locus YOR270C, strain vph1, hits give low values 1.05 | S. cerevisiae deletion strains, locus YOR290C, strain snf2, hits give low values 0.997 | S. cerevisiae deletion strains, locus YOR316C, strain cot1, hits give low values 1.01 | S. cerevisiae deletion strains, locus YPL051W, strain arl3, hits give low values 0.982 | S. cerevisiae deletion strains, locus YPL055C, strain LGE1, hits give low values 1 | S. cerevisiae deletion strains, locus YPL078C, strain atp4, hits give low values 0.96 | S. cerevisiae deletion strains, locus YPL106C, strain sse1, hits give low values 1 | S. cerevisiae deletion strains, locus YPL240C, strain hsp82, hits give low values 1.01 | S. cerevisiae deletion strains, locus YPL241C, strain CIN2, hits give low values 1 | S. cerevisiae deletion strains, locus YPL256C, strain CLN2, hits give low values 1.07 | S. cerevisiae deletion strains, locus YPR119W, strain clb2, hits give low values 1.01 | S. cerevisiae deletion strains, locus YPR141C, strain kar3, hits give low values 1.01 | S. cerevisiae deletion strains, locus YPR163C, strain tif3, hits give low values 1.01 | S. cerevisiae deletion strains, locus YPR167C, strain met16, hits give low values 1.02 | S. cerevisiae deletion strains, strain wtn01, hits give low values 1.02 | S. cerevisiae strains, strain wild type, hits give low values 1
